From PubChem
JMJD2A Tudor inh: blocks the human JMJD2A Tudor domain; Potency, µM (series often up to 114 µM), for inactives: top-dose activity change, negative = inhibition, hits mostly inhibitors; 4.4% of 390,000 active; O75164; AID 504339; AlphaScreen JMJD2A-Tudor / H3K4me3 peptide binding; further: on the % scale 0 is the no-effect control and ±100 the full control effect; nearly all actives have a fitted effect of over 50% in size
GLS inh: blocks human kidney-isoform glutaminase activity. Potency, µM (top dose mostly 45.5 µM), for inactives: top-dose activity change, negative = inhibition, actives largely listed as inhibitors. O94925. AID 624170. GLS enzymatic activity, qHTS titration. 0.21% of 410,000 active; further: on the % scale 0 is the no-effect control and ±100 the full control effect
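Two-point fluorescence kinetic (t0, 30 min RT) for hKGA; glutamate detected via glutamate oxidase–HRP–Amplex Red. Substrate: 1 mM L-glutamine solution; buffer 45 mM KH2PO4, pH 8.2.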
G9a block: G9a (human) methyltransferase inhibition | AID 504332 | 8.8% of 350,000 active | Q96KQ7 | G9a H3K9 monomethylation, AlphaScreen, 2 h | Potency, µM (series often up to 102 µM), without a hit: at the top dose activity, negative = inhibition, usual class: inhibitors; further: on the % scale 0 is the no-effect control and ±100 the full control effect; nearly all actives have a fitted effect of over 75% in size
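G9a (20 nM) preincubated 15 min RT with compounds, then 500 nM biotinylated H3K9 peptide and 20 uM SAM added; 2 h RT reaction. Monomethyl-H3K9 product detected by AlphaScreen with anti-H3K9me1 antibody, streptavidin donor and anti-rabbit IgG acceptor beads.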
BAZ2B block: inhibitors of human BAZ2B bromodomain; AlphaScreen BAZ2B-H3K14Ac peptide displacement; 4.4% of 360,000 active; Potency, µM (top dose mostly 114 µM), inactives show at the top dose activity change, negative = inhibition, most hits filed as inhibitors; Q9UIF8; further: on the % scale 0 is the no-effect control and ±100 the full control effect; nearly all actives have a fitted effect of over 60% in size
Target sequence (Q9UIF8 whole entry, looked up): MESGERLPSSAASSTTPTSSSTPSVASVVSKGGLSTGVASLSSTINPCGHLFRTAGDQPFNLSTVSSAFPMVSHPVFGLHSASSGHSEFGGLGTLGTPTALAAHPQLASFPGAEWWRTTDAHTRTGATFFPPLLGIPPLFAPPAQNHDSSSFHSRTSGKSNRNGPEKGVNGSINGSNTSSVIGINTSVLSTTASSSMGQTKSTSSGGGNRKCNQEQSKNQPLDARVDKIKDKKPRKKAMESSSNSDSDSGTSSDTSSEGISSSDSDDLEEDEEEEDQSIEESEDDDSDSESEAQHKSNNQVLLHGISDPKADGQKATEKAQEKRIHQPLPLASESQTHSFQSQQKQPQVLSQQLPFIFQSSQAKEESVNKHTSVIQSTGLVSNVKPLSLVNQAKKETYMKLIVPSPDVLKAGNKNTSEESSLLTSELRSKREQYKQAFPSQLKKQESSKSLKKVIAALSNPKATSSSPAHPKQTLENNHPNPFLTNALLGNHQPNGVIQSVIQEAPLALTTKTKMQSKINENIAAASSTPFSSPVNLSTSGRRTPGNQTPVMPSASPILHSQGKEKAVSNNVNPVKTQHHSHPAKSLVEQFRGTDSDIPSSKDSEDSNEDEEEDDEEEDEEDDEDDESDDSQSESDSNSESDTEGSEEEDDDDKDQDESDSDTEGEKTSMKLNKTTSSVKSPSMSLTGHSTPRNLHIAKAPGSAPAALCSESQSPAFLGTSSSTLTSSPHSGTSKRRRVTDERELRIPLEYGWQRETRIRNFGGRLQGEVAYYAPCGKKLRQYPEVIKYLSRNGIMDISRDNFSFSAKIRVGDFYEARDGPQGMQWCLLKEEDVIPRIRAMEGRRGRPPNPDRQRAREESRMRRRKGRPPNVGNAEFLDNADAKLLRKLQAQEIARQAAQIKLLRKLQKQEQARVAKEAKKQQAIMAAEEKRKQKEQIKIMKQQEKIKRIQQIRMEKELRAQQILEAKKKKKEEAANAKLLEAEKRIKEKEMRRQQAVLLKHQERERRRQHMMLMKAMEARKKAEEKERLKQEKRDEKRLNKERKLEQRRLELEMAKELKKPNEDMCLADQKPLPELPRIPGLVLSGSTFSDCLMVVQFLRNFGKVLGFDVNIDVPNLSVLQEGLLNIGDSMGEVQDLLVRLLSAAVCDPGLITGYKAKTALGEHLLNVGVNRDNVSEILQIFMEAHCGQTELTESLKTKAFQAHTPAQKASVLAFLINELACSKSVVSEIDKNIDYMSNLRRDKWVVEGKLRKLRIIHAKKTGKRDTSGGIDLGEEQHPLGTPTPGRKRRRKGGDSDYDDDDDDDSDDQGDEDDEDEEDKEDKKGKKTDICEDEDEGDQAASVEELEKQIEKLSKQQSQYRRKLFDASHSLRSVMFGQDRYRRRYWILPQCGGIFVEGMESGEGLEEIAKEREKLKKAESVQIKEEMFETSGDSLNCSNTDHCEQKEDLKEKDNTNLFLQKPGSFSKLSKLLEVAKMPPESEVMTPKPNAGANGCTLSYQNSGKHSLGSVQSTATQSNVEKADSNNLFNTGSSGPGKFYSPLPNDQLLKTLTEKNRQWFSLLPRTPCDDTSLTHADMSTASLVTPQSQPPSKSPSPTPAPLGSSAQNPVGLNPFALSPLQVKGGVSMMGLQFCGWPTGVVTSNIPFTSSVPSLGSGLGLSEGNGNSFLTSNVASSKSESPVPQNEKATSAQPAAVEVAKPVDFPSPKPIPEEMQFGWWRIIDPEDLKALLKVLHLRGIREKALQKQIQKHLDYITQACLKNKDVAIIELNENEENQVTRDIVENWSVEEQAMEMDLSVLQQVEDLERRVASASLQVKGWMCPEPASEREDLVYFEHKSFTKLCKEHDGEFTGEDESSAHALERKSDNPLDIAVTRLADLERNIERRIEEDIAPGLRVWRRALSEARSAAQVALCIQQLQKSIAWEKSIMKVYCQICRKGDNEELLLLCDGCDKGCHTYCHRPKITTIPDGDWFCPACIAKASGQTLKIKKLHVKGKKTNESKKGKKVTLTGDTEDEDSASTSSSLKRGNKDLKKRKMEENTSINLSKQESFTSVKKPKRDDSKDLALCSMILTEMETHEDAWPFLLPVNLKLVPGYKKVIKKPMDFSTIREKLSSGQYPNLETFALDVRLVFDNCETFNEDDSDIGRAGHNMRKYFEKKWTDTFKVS
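AlphaScreen displacement of biotin-H3(5-23)K14Ac peptide (50 nM final) from BAZ2B (50 nM final) in PBS pH 7.4, 0.01% Tween-20; complex preformed 30 min RT, then compounds (top 110 uM) 30 min RT, beads 20 min dark.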
HP1b binding inh: blocks HP1-beta chromodomain binding to methylated histone tails; Potency, µM (highest dose often 114 µM), for inactives: top-dose activity change, negative = inhibition, hits mostly inhibitors; AlphaScreen HP1-beta / biotin-H3K9me3 peptide binding; P83916; 0.56% of 390,000 active; further: nearly all actives have a fitted effect of over 70% in size
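HP1-beta protein (50 nM final) preincubated 30 min at room temperature with biotinylated H3(1-18)K9me3 peptide (50 nM) in PBS pH 7.4, 0.01% Tween-20, then compound added for 30 min. AlphaScreen streptavidin donor/nickel chelate acceptor beads (10 ug/mL final), 30 min dark, luminescence read.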
Starred values were filed as active, the others as inactive; ? = inconclusive; . = no result given; [ ] = another dose, or the depositor's remark. Compounds with a hit are over-represented: about 10% of the library has one in this group of screens. The call rests on the fitted dose curve; in most records, active means well fitted curve in the direction sought with a large enough effect; inconclusive means small, poorly fitted or top-dose-only effect, or another doubt; inactive means no such curve, though single readings can be large; an effect the other way counts as inactive or inconclusive. Potency means the concentration at half of the fitted maximal effect.

SMILES | JMJD2A Tudor inh | GLS inh | G9a block | BAZ2B block | HP1b binding inh
CCOC(=O)C1CCCN(C(=O)c2ccc(Cl)cc2)C1 (stereo not given) | -4% | -8% | 79µM* | -10% | 52%
Cc1nc2ccc(NC(=S)NCCCO)cc2nc1C | -35% | 11% | 28µM* | -10% | 79µM*
O=C(O)C[C@H]1c2ccccc2S(=O)(=O)N1C1CCCC1 | -24% | 4% | . | . | 18%
c1ccc2c(-c3[nH]ncc3CNCCCn3ncc4ccccc43)cccc2c1 | 20µM* | -4% | . | ? | -17%
O=C(OCc1cc2ccccc2[nH]c1=O)c1cccs1 | -3% | -11% | 20µM* | 8% | 37%
COc1ccc(N2C(=O)CC(Sc3n[nH]c(-c4ccccc4)n3)C2=O)cc1 (stereo not given) | 5µM* | ? | . | -12% | ?
Cc1oc(-c2nc3ccccc3n2C)cc1C(=O)c1ccccc1 | ? | -2% | 10µM* | -36% | -5%
O=C(COc1ccccc1/C=C1\SC(=S)NC1=O)Nc1ccc(F)cc1 | -27% | -11% | . | . | -34%
Cc1cccc(-n2c(=S)[nH]c3sc4c(c3c2=O)CCc2ccccc2-4)c1 | ? | 10µM* | ? | ? | 7.1µM*
Cc1c2cnn(CC(=O)NCCc3ccccc3)c(=O)c2c(C)n1Cc1ccccc1 | -3% | -4% | 11%[59 µM] | 1% | 21%
CN(C)S(=O)(=O)c1ccc(NC(=O)COc2cccc3c2OC(C)(C)C3)cc1 | -14% | -1% | -30% | -1% | 23%
Brc1ccc(-c2cn3c(n2)SCC3)cc1 | -15% | 1% | . | ? | -1%
Nc1nc(-c2ccco2)c(-c2ccco2)s1 | ? | -1% | ? | 45µM* | ?
Clc1cccc(CSc2ccc(-c3ccco3)nn2)c1 | 72% | -19% | 16µM* | 9% | 9%
COc1cccc(C(=O)OCC(=O)NC23CC4CC(CC(C4)C2)C3)c1 | 0% | 0% | . | . | 48%
COc1ccc(CNc2nc(-c3ccco3)nn2C(=O)c2ccccc2C)cc1 | -20% | -2% | ? | -11% | -5%
CCOCCCNCC(=O)NC1(C)C2CCC(C2)C1(C)C (stereo not given) | 6.3µM* | 15% | ? | 56µM* | -57%
COc1cc(C(=O)NC(=S)Nc2ccc(N3CCCC3)cc2)cc(OC)c1OC | -31% | 2% | 32µM* | ? | 10%
CN(Cc1ccccc1)C(=O)NC1CCCCC1 | -2% | 2% | 26%[59 µM] | 45% | 36%
COc1cc(C(=O)Nc2ccc(NC(=O)C3CC3)nc2)cc(OC)c1OC | 0% | 1% | 25% | 2% | 68%
CCOc1ccc(C(=O)OC(C)CN2CCN(C)CC2)cc1 (stereo not given) | 79µM* | 17% | ? | -18% | -10%
CC(C)C[C@@H](COCc1cccc(Cl)c1)N1CCN(C(=O)c2ccc(C(F)(F)F)cc2)CCC1=O | . | 1% | . | . | .
CCOc1ccc(/C=C(\C#N)C(=O)Nc2sc3c(c2C(=O)OC)C(C(=O)OC)CC3)cc1OC (stereo not given) | 56µM* | -20% | 1.4µM* | 50µM* | ?
CCOC(=O)CN1C(=O)C2Cc3ccccc3CN2C1=S (stereo not given) | -12% | 3% | 20µM* | -20% | ?
CCOC(=O)c1cc2c(=O)n3ccccc3nc2n(Cc2ccco2)c1=NC(=O)c1cccnc1 | ? | 7% | 56µM* | ? | 12%
c1cncc(CN2CCN(c3cc(-c4cnc5ccccc5c4)nc4ccnn34)CC2)c1 | . | 3% | . | . | .
Cc1ccc(C2=CSC3=NNC4(CCCCC4)NN23)cc1 | 45µM* | -13% | ? | ? | -28%
O=c1c2c(-c3cccc([N+](=O)[O-])c3)ccnc2[nH]n1-c1ccccc1 | -24% | -2% | ? | -19% | 16%
Cc1nc(N2CCCCC2)sc1C(=O)c1cccc([N+](=O)[O-])c1 | ? | -1% | ? | 40µM* | ?
CCOc1ccc(NC(=S)NC(=O)C2CCCC2)cc1 | 10% | -6% | ? | -14% | 65%
